We go through eight molecules from PubChem BioAssay (NCI).

Compounds without any hit were thinned out: in the full panel of roughly 83,000, 20% have a hit.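 Plates (96-well) were seeded with cells, treated with compound at one concentration, and incubated for 48 hours before percent growth was determined.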 Unmarked numbers belong to inactive results. Active and inactive are the calls of the source. How the source made its calls: active means growth percent below 10; inactive means the rest.

Test systems include DU-145 prostate; K-562 leukemia; MALME-3M melanoma; MDA-MB-231 breast; RXF 393 renal; SF-268 CNS; SF-295 CNS; SF-539 CNS; UACC-257 melanoma; M14 melanoma; HT29 colon; SNB-75 CNS; SNB-19 CNS; U251 CNS; PC-3 prostate; SK-MEL-5 melanoma; UACC-62 melanoma; SK-MEL-28 melanoma; LOX IMVI melanoma.
Holding throughout (assay): NCI-60 one-dose screen, 48 h (100 = growth as untreated, 0 = no growth, -100 = all killed)
Common to all, as to conditions: 10 µM unless noted

`C#C[C@]1(O)CC[C@H]2[C@@H]3CC=C4c5sc(Nc6ccc(C)cn6)nc5CC[C@]4(C)[C@H]3CC[C@@]21C`: the growth in the assay with DU-145 prostate was 27.9%; in the assay with K-562 leukemia it was -2.56% (active); in the assay on MALME-3M melanoma, -31.4% (active); in the assay with MDA-MB-231 breast it was -1.2% (active); with RXF 393 renal it was -78.6% (active); in the assay on SF-268 CNS, -7.73% (active). For the same molecule, the growth in the assay on SF-295 CNS is -70.2% (active); with SF-539 CNS, -66.8% (active); in the assay with UACC-257 melanoma, -42.8% (active); in the assay on M14 melanoma, -48.8% (active); in the assay on HT29 colon, 1.03% (active); in the assay on SNB-75 CNS, -12.2% (active). Further, the growth is -21.2% (active) in the assay on SNB-19 CNS; -1.79% (active) in the assay with U251 CNS; -27.3% (active) in the assay on PC-3 prostate; -93.1% (active) in the assay on SK-MEL-5 melanoma; -24.8% (active) with UACC-62 melanoma; -72.4% (active) with SK-MEL-28 melanoma.

On to `Cc1ccsc1[C@H]1c2[nH]c3ccccc3c2C[C@H]2C(=O)N(CCCCCCC(=O)NO)CC(=O)N12`, for which the growth with DU-145 prostate is 90.6%; in the assay with K-562 leukemia it was 58.2%; in the assay with MALME-3M melanoma, 25.6%; in the assay with MDA-MB-231 breast it was 96.8%; in the assay with RXF 393 renal, 85.9%; with SF-268 CNS it was 105%. Moreover, the growth with SF-295 CNS is 95.1%; with SF-539 CNS, 77.9%; in the assay with UACC-257 melanoma, 76%; in the assay on M14 melanoma it was 86.4%; in the assay on HT29 colon it was 87.3%; in the assay on SNB-75 CNS it was 51.8%. Also, the growth in the assay on SNB-19 CNS was 81.1%; in the assay with U251 CNS it was 83.8%; in the assay with PC-3 prostate it was 78.6%; in the assay on SK-MEL-5 melanoma, 83.4%; in the assay on UACC-62 melanoma, 57.9%; in the assay with LOX IMVI melanoma it was -71.9% (active). For the same molecule, the growth in the assay on SK-MEL-28 melanoma was 73.7%.

`Cc1cc2nc3c4cc(C#N)ccc4n(CCN(C)C)c3nc2cc1C`: the growth in the assay with DU-145 prostate is 5.75% (active); in the assay on K-562 leukemia, 3.51% (active); in the assay on MALME-3M melanoma it was -68% (active); with MDA-MB-231 breast, 8.68% (active); in the assay on RXF 393 renal it was -62.1% (active); with SF-268 CNS, -7.74% (active). Besides, the growth with SF-295 CNS was -4.33% (active); with SF-539 CNS, -15.2% (active); in the assay with UACC-257 melanoma, -25.5% (active); with M14 melanoma, -83.3% (active); in the assay on HT29 colon it was -44.3% (active); in the assay on SNB-75 CNS it was -8.73% (active). Moreover, the growth is 2.73% (active) in the assay on U251 CNS; 4.69% (active) with PC-3 prostate; -89.5% (active) in the assay with SK-MEL-5 melanoma; -60.6% (active) with UACC-62 melanoma; -55.5% (active) in the assay on LOX IMVI melanoma.

Take `COc1ccc(-c2nc(C#N)c(N3CCC(S(=O)(=O)N4CCOCC4)CC3)o2)cc1`: the growth with DU-145 prostate was 100%; with K-562 leukemia, 98.8%; in the assay with MALME-3M melanoma, 107%; with MDA-MB-231 breast, 95.1%; with RXF 393 renal it was 108%; with SF-268 CNS, 94.2%. Further, the growth in the assay on SF-295 CNS was 102%; with SF-539 CNS, 97.5%; in the assay with UACC-257 melanoma, 109%; in the assay on M14 melanoma, 109%; in the assay with HT29 colon it was 101%; with SNB-75 CNS, 103%. Also, the growth is 96.9% in the assay with SNB-19 CNS; 104% in the assay on U251 CNS; 98.2% in the assay on PC-3 prostate; 97.1% in the assay with SK-MEL-5 melanoma; 96.3% with UACC-62 melanoma; 100% in the assay on LOX IMVI melanoma. Besides, in the assay with SK-MEL-28 melanoma, the growth was 99%.

With `CCS(=O)(=O)Nc1ccc(C(=O)CC2(O)C(=O)Nc3ccccc32)cc1` (configuration not stated), the growth with DU-145 prostate was 109%; with K-562 leukemia, 93.5%; in the assay with MALME-3M melanoma it was 90.1%; in the assay with MDA-MB-231 breast it was 99.6%; in the assay with RXF 393 renal, 115%; with SF-268 CNS, 97.3%. In addition, the growth in the assay on SF-295 CNS is 102%; with SF-539 CNS, 96.1%; in the assay with UACC-257 melanoma, 103%; in the assay on M14 melanoma, 105%; with HT29 colon, 113%; in the assay with SNB-75 CNS it was 69.2%. Besides, the growth was 101% in the assay with SNB-19 CNS; 105% in the assay with U251 CNS; 92.4% in the assay with PC-3 prostate; 99.8% with SK-MEL-5 melanoma; 96.9% in the assay with UACC-62 melanoma; 94.6% in the assay on LOX IMVI melanoma. Besides, in the assay on SK-MEL-28 melanoma, the growth is 109%.

Take `N#Cc1c(-c2cccs2)cc(-c2cnccn2)nc1SCC(=O)N/N=C/c1ccccc1`: the growth with DU-145 prostate is 14%; in the assay with K-562 leukemia it was 46.5%; with MALME-3M melanoma, 4.87% (active); in the assay with MDA-MB-231 breast it was 46.5%; in the assay on RXF 393 renal, -16.4% (active); in the assay with SF-268 CNS it was 56.4%. Besides, the growth was 60.9% in the assay on SF-295 CNS; 56.1% in the assay on SF-539 CNS; 68.2% in the assay on UACC-257 melanoma; 37% in the assay with M14 melanoma; 37.3% with HT29 colon; 12.6% with SNB-75 CNS. The growth is 11.9% in the assay on U251 CNS; 65.2% with PC-3 prostate; 4.1% (active) in the assay on SK-MEL-5 melanoma; 55.3% with UACC-62 melanoma; -28.7% (active) in the assay on LOX IMVI melanoma; 43.9% in the assay on SK-MEL-28 melanoma.

Consider `N#Cc1c(-c2cccs2)cc(-c2cnccn2)nc1SCC(=O)N/N=C/c1cccs1`, for which the growth in the assay with DU-145 prostate is 37.3%; in the assay with K-562 leukemia it was 63.2%; with MALME-3M melanoma, 39.2%; with MDA-MB-231 breast, 40.3%; in the assay on RXF 393 renal, -1.38% (active); in the assay with SF-268 CNS it was 53.7%. Moreover, the growth was 48.8% in the assay with SF-295 CNS; 9.8% (active) in the assay with SF-539 CNS; 53.9% in the assay with UACC-257 melanoma; 57.4% with M14 melanoma; 30.9% with HT29 colon; 42.8% in the assay on SNB-75 CNS. Moreover, the growth with SNB-19 CNS is 47.7%; in the assay with U251 CNS, 19.5%; in the assay with PC-3 prostate, 53.6%; with SK-MEL-5 melanoma, 20.5%; in the assay on UACC-62 melanoma it was 55.6%; in the assay on LOX IMVI melanoma it was 7.29% (active). In addition, the growth in the assay with SK-MEL-28 melanoma was 27.5%.

Turning to `CCCCSC1=C(Cl)CN(c2ccc(Cl)cc2)C1=O`, the growth in the assay with DU-145 prostate was 106%; with K-562 leukemia, 82.6%; with MALME-3M melanoma it was 103%; in the assay on MDA-MB-231 breast, 104%; with RXF 393 renal, 109%; in the assay on SF-268 CNS it was 105%. Besides, the growth in the assay on SF-295 CNS was 93%; with SF-539 CNS, 85.2%; with UACC-257 melanoma it was 107%; in the assay with M14 melanoma, 96.5%; in the assay on HT29 colon, 105%; in the assay with SNB-75 CNS, 104%. The growth is 93.3% in the assay on SNB-19 CNS; 93.6% in the assay on U251 CNS; 98.4% with PC-3 prostate; 98.3% in the assay with SK-MEL-5 melanoma; 93.4% in the assay with UACC-62 melanoma; 102% with SK-MEL-28 melanoma.
